Experimental data published in PubChem BioAssay AID623868 (Vanderbilt High Throughput Screening Facility, 2012).
Among all 2,100 compounds or so, about 760 (36%) were called active.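 How the source made its calls: active means thallium-flux fluorescence traces judged by eye to show enhanced or reduced glutamate response, manual score 1 or -1, so both directions (some results past the limit were not filed as active); inactive means the rest, including fluorescent or raised-baseline compounds.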 A selection follows.

Assay: non-GIRK thallium flux modulation in mGlu8 cells, confirmation, counter-screen for GIRK activator project, cell-based, HEK-293 rmGlu8, no GIRK (AID 623868);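 further: extra codes mark interference with 3 for fluorescent and 4 for baseline rise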
Conditions: thallium flux fluorescence, at 10 µM, actives lie on both sides, codes: 1 enhancer, -1 blocker, 0 none, thallium stimulus containing EC20 glutamate
For Cc1cccn2c(=O)c(/C=N/O)c(N3CCCC3)nc12, the manual score was 0 (inactive).
For C=CCNC(=S)Nc1nc2c(cc1C(=O)OCC)CCCC2, the manual score was 1 (active).
In the case of O=C(Nc1ncc(Br)s1)C(Cc1ccccc1)n1cccc1 (configuration not stated), the manual score is reported as 1 (active).
With O=C(Nc1nnc(-c2ccccc2F)s1)C1CCCO1 (configuration not stated) the manual score was 0 (inactive).
For COc1ccc(OCC(=O)NNC(=O)C(=O)Nc2ccc(C)cc2)cc1, the manual score was 1 (active).
With CCC/C(=N/NC(=O)c1csc(C)c1C)c1ccc(Cl)s1 the manual score was 0 (inactive).
With CCCCn1nnc(NC(=S)NC(=O)c2ccc(-c3cccc(Cl)c3Cl)o2)n1 the manual score was 1 (active).
With CCOc1cccc(C(=O)NC(=S)Nc2ccccc2)c1 the manual score was 0 (inactive).
For Nc1c(C(O)(C(F)(F)F)C(F)(F)F)ccc2ccccc12, the manual score was 0 (inactive).
For CCOc1ccc(N2C(=O)c3ccccc3C2O)cc1 (configuration not stated), the manual score was 0 (inactive).
In the case of CCCc1ccc(C(=O)N2CCN(c3ccccc3OCC)CC2)cc1, the manual score is reported as -1 (active).
In the case of CCOC(=O)N1CCN(c2c(F)cc3[nH]c(=S)[nH]c3c2Br)CC1, the manual score is reported as 0 (inactive).
With O=C(NNC(=O)c1cc(-c2ccccc2)n(-c2ccccc2)n1)c1cccc([N+](=O)[O-])c1 the manual score was 1 (active).
With O=C1c2ccccc2NC(c2ccc(-c3ccc(Br)cc3)o2)N1O (configuration not stated) the manual score was 1 (active).
In the case of c1cn(CC2(Cn3ccnc3)COC2)cn1, the manual score is reported as 0 (inactive).
With COCCn1nnnc1C(c1ccccc1)N1CCN(c2ccccc2)CC1 (configuration not stated) the manual score was 0 (inactive).
For O=C(CCS(=O)NCc1ccccc1)NCc1ccccc1 (configuration not stated), the manual score was 0 (inactive).
For Cc1cccc(N2C(=O)CS/C2=N\NC(=O)c2ccc(Cl)cc2)c1C, the manual score was 1 (active).
For S=C(NCc1ccc(Cl)cc1Cl)Nc1ccccc1, the manual score was 0 (inactive).
For Cn1c(-c2sc3ccccc3c2Cl)n[nH]c1=S, the manual score was 1 (active).
With CCOC(=O)Cc1csc(NC(=S)NC(=O)c2ccccc2C)n1 the manual score was 1 (active).
In the case of CCN1CCN(CCCOc2ccc(-c3ccccc3)cc2)CC1, the manual score is reported as 0 (inactive).
With COc1ccc(/C=N\NC(=S)SCN2C(=O)C3CCC(C)(C2=O)C3(C)C)cc1 (configuration not stated) the manual score was 1 (active).
With Cc1ccccc1OCC(=O)Nc1ccccc1N1CCOCC1 the manual score was -0.5 (inactive).
In the case of S=c1[nH]nc(-c2cc3c(s2)-c2ccccc2CC3)o1, the manual score is reported as 1 (active).
For Cc1ncoc1C(=O)Nc1ccc(Oc2ccccc2)cc1, the manual score was 0 (inactive).
With CCc1cccc(NC(=O)NC2CCCCC2)c1 the manual score was -0.5 (inactive).
For CCN(c1ccccc1)S(=O)(=O)c1ccc(NC(=S)NC(=O)c2ccc(Br)o2)cc1, the manual score was 1 (active).
For COc1cccc(NC(=O)NCCCSC2CCCCC2)c1, the manual score was 0 (inactive).
With Cn1nc(C(F)(F)F)c2cc(NC(=O)OCc3ccc(F)cc3)sc21 the manual score was 0 (inactive).
For Cc1oc(-c2cccc(Cl)c2)nc1CN1CCCC(C(=O)NCc2ccco2)C1 (configuration not stated), the manual score was -1 (active).
In the case of NC(=O)SCC(=O)Nc1cccc(Cl)c1, the manual score is reported as 0 (inactive).
In the case of Cc1ccccc1-c1nc(CN2CCC(C(=O)NCCCN3CC(C)CC(C)C3)CC2)c(C)o1 (configuration not stated), the manual score is reported as 0 (inactive).
For Cc1ccccc1C(=O)Nc1nc(=S)ss1, the manual score was 1 (active).
For O=C(Nc1ccc(CN2CCOCC2)cc1)c1cc2ccccn2n1, the manual score was 0 (inactive).
In the case of CNC(=S)N=Nc1c(O)[nH]c2ccc(C(C)C)cc12, the manual score is reported as 1 (active).
For O=C(NC(=S)Nc1ccc(N2CCOCC2)cc1)c1ccco1, the manual score was 1 (active).
In the case of O=C1c2ccccc2NC(c2ccc(-c3cccc(Cl)c3)o2)N1O (configuration not stated), the manual score is reported as 1 (active).
With CCc1ccc(/C=C/C(=O)C2C(=O)c3ccccc3C2=O)cc1 the manual score was 1 (active).
In the case of O=C(O)CCC(=O)NC1CCCCCCC1, the manual score is reported as 0 (inactive).
With C=CCOc1cccc(C2/C(=C(/O)c3ccc(C)cc3)C(=O)C(=O)N2CCN2CCOCC2)c1 (configuration not stated) the manual score was 0 (inactive).
For CCOc1ccccc1NC(=O)Nc1cccc(C(C)=O)c1, the manual score was 0 (inactive).
In the case of CC1CSc2ccccc2NC1=S (configuration not stated), the manual score is reported as 0 (inactive).
For CN(C)CCCNC(=O)c1ccc(-c2nc(-c3ccc(Cl)cc3)cs2)cc1, the manual score was 0 (inactive).
For Oc1ccc2ccc3cccc[n+]3c2c1, the manual score was 3 (inactive).
In the case of CN=C1c2c(-c3ccccc3)c3cc(OC)ccc3n2CCN1C, the manual score is reported as 0 (inactive).
With CC(C)n1c(O)c(N=Nc2ccccn2)c2ccccc21 the manual score was 0 (inactive).
With Clc1cccc(-c2ccc(/C=N/n3cnnc3)o2)c1Cl the manual score was 0 (inactive).
For Fc1cc(Br)ccc1NC(=S)NCCc1ccccc1, the manual score was 0 (inactive).
In the case of CC1CCc2c(sc(NC(=O)C(=O)NCc3ccco3)c2C#N)C1 (configuration not stated), the manual score is reported as 1 (active).
For O=C(Nc1cccc(Cl)c1)Nc1nccs1, the manual score was 0 (inactive).
In the case of CC(=O)CN1Cc2ccccc2/C1=N\C(=O)Nc1ccccc1, the manual score is reported as 0 (inactive).
For O=C(NC(=S)N1CCc2ccccc21)c1ccccc1, the manual score was 1 (active).
With O=C(NC(=S)Nc1ccccn1)c1cc(-c2ccccc2)nc2ccccc12 the manual score was 1 (active).
With c1ccc(-c2nnc3ccc(N4CCCC4)nn23)cc1 the manual score was -1 (active).
With CC1CCC(n2c(=S)[nH]c3ccccc3c2=O)CC1 (configuration not stated) the manual score was 1 (active).
For O=C(Nc1nnc(SCc2ccc(F)cc2)s1)C1CC(=O)N(c2ccc3c(c2)OCCO3)C1 (configuration not stated), the manual score was 0 (inactive).
For CC1CCCCN1CCCn1c(=S)[nH]c2ccccc2c1=O (configuration not stated), the manual score was 0 (inactive).
With CCOc1cc(C(=O)NCc2ccncc2)cc(OCC)c1OCC the manual score was 0 (inactive).
For Cc1ccc(NC(=S)Nc2ccc(Cl)c(Cl)c2)c(OC(F)F)c1, the manual score was 0 (inactive).
In the case of C=C(C)C1CC=C(C)/C(=N/NC(=S)Nc2ccccc2)C1 (configuration not stated), the manual score is reported as 0 (inactive).
With O=C(NC(=S)Nc1nc2c(s1)CCCC2)c1ccc(C(=O)c2ccccc2)cc1 the manual score was 0 (inactive).
For CCOCc1c(C(=O)OCC(=O)Nc2ccc(C)c(S(=O)(=O)N(C)C)c2)oc2ccccc12, the manual score was 0 (inactive).
With O=C(CN1CCOCC1)Nc1ccc(C2CCCCC2)cc1 the manual score was 0 (inactive).
In the case of O=C(CSc1nc2ccc(Cl)cc2[nH]1)Nc1ccc2c(c1)CCC2, the manual score is reported as 0 (inactive).
With CCC1Oc2ccc(C)cc2N(CC(=O)N(Cc2ccc(C)o2)C2CCCC2)C1=O (configuration not stated) the manual score was 0 (inactive).
For CC(C)(C)c1ccc(CN2C3=NCCCN3c3ccccc32)cc1, the manual score was 0 (inactive).
